PubChem BioAssay AID1159580 (chemical genetic matrix, 2015)
Screen size: about 5,500 compounds; about 2,000 (36%) were called active. Roughly 18% stayed inconclusive and do not appear here. Rule as the data show it: active = normalized growth mostly below about 0.91 (no sharp cut-off); inconclusive = no clear call, values can overlap the other calls; inactive = mostly above about 0.92. This is one part of the list.

Test: chemical genetic growth profiling, strain panel (AID 1159580);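 also: tested at 20 µM; growth read once vehicle control cultures reached saturation at 30 °C; 1 = growth at the plate median or of vehicle wells; lower values mean less growth of the strain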
Details: S. cerevisiae deletion strains, growth OD

Measured: normalized growth

Clc1cncc(Cl)c1N/N=C\C1CC2C=CC1C2 (stereo not drawn)
inactive: locus YAL013W, strain DEP1, active compounds read low 0.937 | locus YBR229C, strain ROT2, active compounds read low 0.939 | locus YCL061C, strain MRC1, active compounds read low 0.928 | locus YDL101C, strain DUN1, active compounds read low 0.926 | locus YDL134C, strain PPH21, active compounds read low 1.01 | locus YDR150W, strain NUM1, active compounds read low 0.915 | locus YEL061C, strain CIN8, active compounds read low 0.914 | locus YGR078C, strain PAC10, active compounds read low 0.967 | locus YJL187C, strain SWE1, active compounds read low 0.989 | locus YJR043C, strain POL32, active compounds read low 1 | locus YJR075W, strain HOC1, active compounds read low 0.935 | locus YLR058C, strain SHM2 (second series), active compounds read low 0.99 | locus YMR219W, strain ESC1, active compounds read low 0.988 | locus YMR263W, strain SAP30, active compounds read low 0.939 | locus YMR307W, strain GAS1, active compounds read low 0.878 | locus YNL153C, strain GIM3, active compounds read low 0.957 | locus YNL322C, strain KRE1, active compounds read low 0.986 | locus YNR030W, strain Alg12, active compounds read low 0.924 | locus YPL055C, strain LGE1, active compounds read low 0.872 | locus YPL241C, strain CIN2, active compounds read low 0.871
active: locus YHR030C, strain SLT2, active compounds read low 0.644 | locus YHR087W, strain rtc3, active compounds read low 0.874 | locus YLR039C, strain RIC1, active compounds read low 0.599 | locus YLR085C, strain ARP6, active compounds read low 0.74 | locus YLR262C, strain YPT6, active compounds read low 0.601 | locus YML094W, strain GIM5, active compounds read low 0.838 | locus YNL298W, strain CLA4 (second series), active compounds read low 0.799 | locus YPR135W, strain CTF4, active compounds read low 0.622
